According to PubChem BioAssay (Tox21):
Inconclusive results are not listed. Activity calls are given as the source filed them. Unless noted, the call rests on the fitted dose curve; in most records, active means well fitted curve in the direction sought with a large enough effect in the repeat runs; inconclusive means weak or mixed curves; inactive means no such curve, though single readings can be large; an effect the other way counts as inactive or inconclusive.

Legend:
[1] = qHTS assay to identify small molecule antagonists of the estrogen receptor alpha (ER-alpha) signaling pathway using the BG1 cell line in the presence of 0.1 nM 17-beta-estradiol - cell viability counter screen (AID 1259241); further: nearly all actives have a fitted effect of over 40% in size
Procedure, shortened: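 Estradiol-stimulated (0.1 nM) VM7Luc4E2 cells exposed to compounds 22 hr; viability measured by fluorescence of cleaved CellTiter-Fluor substrate after 30 min.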

[2] = qHTS assay to identify small molecule antagonists of the androgen receptor (AR) signaling pathway using the MDA cell line in the presence of 0.5 nM R1881 - cell viability counter screen (AID 1259242); further: nearly all actives have a fitted effect of over 45% in size
Procedure, shortened: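 R1881 at 0.5 nM final stimulated MDA-kb2 cells during 16 hr compound treatment at 37C. Cytotoxicity read: CellTiter-Fluor fluorescence after 30 min.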

[3] = target: Estrogen receptor (Homo sapiens) (UniProt P03372); test: qHTS assay to identify small molecule antagonists of the estrogen receptor alpha (ER-alpha) signaling pathway using the BG1 cell line in the presence of 0.1 nM 17-beta-estradiol (AID 1259244); further: nearly all actives have a fitted effect of over 50% in size
Procedure, shortened: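 VM7Luc4E2; 4xERE-luciferase; 0.1 nM E2 final; 22 h co-incubation, 37C; ONE-Glo luminescence after 30 min at room temperature.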

[4] = qHTS assay to identify small molecule phospholipidosis (PLD) inducers (AID 1259344; active means well fitted curve in the direction sought with a large enough effect; an effect the other way counts as inactive or inconclusive)
Procedure, shortened: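 HepG2 cells grown on collagen I take up LipidTOX Red while exposed to compound for 24 h; after fixation they are imaged at 20x and pit metrics are extracted.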

[5] = qHTS assay to identify small molecule HDAC inhibitors (AID 1259364); further: potency means the concentration at half of the fitted maximal effect;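 further: wild-type HCT-116 cells with endogenous class I/II HDAC activity; nearly all actives have a fitted effect of over 45% in size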; on activity change, negative = inhibition: top concentration of the series differs between compounds
Procedure, shortened: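 Relative class I and II HDAC activity is taken from the luminogenic signal in HCT-116 cells, with compound exposure 2 hr and reagent development 30 min at room temperature.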

[6] = qHTS assay to identify small molecule HDAC inhibitors - cell viability counter screen (AID 1259365); further: series mostly up to about 92 µM; nearly all actives have a fitted effect of over 50% in size
Procedure, shortened: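 After overnight seeding at 1,500 cells per well, wild-type HCT-116 cultures took up compounds in DMSO for 2hr at 37 C. Viable cell content came from luminescence with CellTiter-Glo.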

[7] = qHTS assay to identify small molecule agonists of the sonic hedgehog signaling (Shh) pathway - cell viability counter screen (AID 1259366); further: nearly all actives have a fitted effect of over 50% in size
Procedure, shortened: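 Same-well cytotoxicity read. Gli1-Luc reporter 3T3 cells; compounds 24hr, 37C/5% CO2; CellTiter-Fluor fluorescence.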

[8] = qHTS assay to identify small molecule antagonists of the sonic hedgehog signaling (Shh) pathway - cell viability counter screen (AID 1259367); further: nearly all actives have a fitted effect of over 55% in size
Procedure, shortened: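 After a 4 hr settling period, 3T3 Gli1-Luc cells were treated with DMSO-dissolved chemicals and conditioned medium, kept 24 hr at 37C in 5% CO2, and assayed for viability by CellTiter-Fluor fluorescence following 1 hr reagent incubation.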

[9] = qHTS assay to identify small molecule agonists of the sonic hedgehog signaling (Shh) pathway (AID 1259368; calls by dose curve;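 further: NIH/3T3-derived 3T3Gli1-Luc cells carrying a stable Gli1-driven firefly luciferase reporter; series mostly up to about 92 µM; nearly all actives have a fitted effect of over 15% in size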)
Procedure, shortened: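 Mouse fibroblast (NIH/3T3) reporter cells with stably integrated Gli1-Luc were treated 24 hr with compound; firefly luciferase luminescence served as the read-out.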
On the % scale 0 is the no-effect control and ±100 the full control effect.

Chain of Estrogen receptor (Homo sapiens) (P03372 whole entry, looked up): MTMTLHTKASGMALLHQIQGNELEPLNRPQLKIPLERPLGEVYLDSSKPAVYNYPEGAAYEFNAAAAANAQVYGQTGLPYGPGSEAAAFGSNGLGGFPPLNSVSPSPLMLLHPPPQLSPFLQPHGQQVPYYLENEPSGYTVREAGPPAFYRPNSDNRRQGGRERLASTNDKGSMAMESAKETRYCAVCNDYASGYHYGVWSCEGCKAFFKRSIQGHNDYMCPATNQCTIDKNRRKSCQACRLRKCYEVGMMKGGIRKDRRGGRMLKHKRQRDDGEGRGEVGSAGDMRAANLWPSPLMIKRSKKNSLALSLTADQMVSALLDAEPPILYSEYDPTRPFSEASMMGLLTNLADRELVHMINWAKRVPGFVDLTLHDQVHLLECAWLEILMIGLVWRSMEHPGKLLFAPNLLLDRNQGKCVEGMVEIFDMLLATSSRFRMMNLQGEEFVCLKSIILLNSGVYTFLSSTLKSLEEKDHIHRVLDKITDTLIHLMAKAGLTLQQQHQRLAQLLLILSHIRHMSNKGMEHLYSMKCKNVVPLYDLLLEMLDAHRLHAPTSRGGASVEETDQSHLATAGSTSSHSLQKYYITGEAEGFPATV

CCn1cc(C(=O)O)c(=O)c2cc(F)c(N3CCN(C)CC3)cc21
inactive: activity change, negative = cytotoxicity [1] 1.73% [at 19 µM] | viability change, negative = cytotoxic [2] 1.22% [at 19 µM] | activity change, negative = inhibition [3] 6.79% [at 19 µM] | Potency [4] | activity change, negative = inhibition [5] -0.624% [at 19 µM] | activity change, negative = cytotoxicity [6] 2.46% [at 19 µM] | viability change, negative = cytotoxic [7] 6.14% [at 19 µM] | viability change, negative = cytotoxic [8] 3.37% [at 19 µM] | activity change [9] -0.335% [at 18.9 µM, active compounds read high]

CC(=O)N[C@@H](CCC(N)=O)C(=O)O
inactive: outcome [1] | outcome [2] | outcome [3] | Potency [4] | Potency [5] | outcome [6] | outcome [8] | Potency [9]

CCCCCCC(=O)OCC
inactive: outcome [1] | outcome [2] | outcome [3] | Potency [5] | outcome [6] | Potency [7] | outcome [8] | Potency [9]

CCCCCCC(CCCCCCCCCCC(=O)OCC(COC(C)=O)OC(C)=O)OC(C)=O (stereo not drawn)
inactive: outcome [1] | outcome [2] | outcome [3] | Potency [5] | outcome [6] | Potency [7] | outcome [8] | Potency [9]

C[C@H](O)C(=O)Nc1c(I)c(C(=O)NC(CO)CO)c(I)c(C(=O)NC(CO)CO)c1I
inactive: outcome [1] | outcome [2] | outcome [3] | Potency [4] | outcome [6] | Potency [7] | outcome [8] | Potency [9]

CC(=O)CCc1ccc(O)cc1
inactive: outcome [1] | outcome [2] | outcome [3] | Potency [5] | outcome [6] | Potency [7] | outcome [8] | Potency [9]

O=C1OC(=O)c2cc([N+](=O)[O-])ccc21
inactive: outcome [1] | outcome [2] | outcome [3] | Potency [5] | outcome [6] | Potency [7] | outcome [8] | Potency [9]

CC(C)(C)C(=O)/C=C/c1ccc(Cl)cc1
inactive: outcome [1] | outcome [2] | outcome [3] | Potency [5] | outcome [6] | Potency [7] | outcome [8] | Potency [9]

Nc1ccn(C2CO[C@H](CO)O2)c(=O)n1 (stereo partly drawn)
inactive: outcome [1] | outcome [2] | outcome [3] | PLD induction [4] 4.48% [at 7.66 µM] | outcome [6] | outcome [8] | Potency [9]

CNc1ncnc2nc[nH]c12
inactive: outcome [1] | outcome [2] | outcome [3] | Potency [5] | outcome [6] | Potency [7] | outcome [8] | Potency [9]

CC(C)(C)OC(=O)N1C[C@@H](F)C[C@H]1C(=O)O
inactive: outcome [1] | outcome [2] | outcome [3] | Potency [5] | outcome [6] | Potency [7] | outcome [8] | Potency [9]

CC(=O)c1ccc(C)cc1
inactive: outcome [1] | outcome [2] | outcome [3] | Potency [5] | outcome [6] | Potency [7] | outcome [8] | Potency [9]

COCCOC(=O)CC#N
inactive: outcome [1] | outcome [2] | outcome [3] | Potency [5] | outcome [6] | Potency [7] | outcome [8] | Potency [9]

COc1nc(C)nc(N)n1
inactive: outcome [1] | outcome [2] | outcome [3] | Potency [5] | outcome [6] | Potency [7] | outcome [8] | Potency [9]

Nc1cc(N)cc(C(=O)O)c1
inactive: outcome [1] | outcome [2] | outcome [3] | Potency [5] | outcome [6] | Potency [7] | outcome [8] | Potency [9]

CCCCCCCCCCCCCCCCCC(=O)OCCCCCCCCCCCCCC(C)C
inactive: outcome [1] | outcome [2] | outcome [3] | Potency [5] | outcome [6] | Potency [7] | outcome [8] | Potency [9]

O=C(O)Cc1cc(I)c(Oc2cc(I)c(O)c(I)c2)c(I)c1
inactive: outcome [1] | outcome [2] | outcome [3] | Potency [5] | outcome [6] | Potency [7] | outcome [8] | Potency [9]

c1ccc(CCCc2ccccn2)cc1
active: Potency [5] 4.33 µM
inactive: outcome [1] | outcome [2] | outcome [3] | outcome [6] | Potency [7] | outcome [8] | Potency [9]

Cc1ccc(Nc2ccc(O)c3c2C(=O)c2ccccc2C3=O)cc1
inactive: outcome [1] | outcome [2] | outcome [3] | Potency [5] | outcome [6] | Potency [7] | outcome [8] | Potency [9]

CCCC(C)C(=O)O (stereo not drawn)
inactive: outcome [1] | outcome [2] | outcome [3] | Potency [5] | outcome [6] | Potency [7] | outcome [8] | Potency [9]

NC(=O)c1ncn([C@@H]2O[C@H](CO)[C@@H](O)[C@H]2O)c1O
inactive: outcome [1] | outcome [2] | outcome [3] | Potency [4] | outcome [6] | Potency [7] | outcome [8] | Potency [9]

O=C(O)c1ccccc1S
inactive: outcome [1] | outcome [2] | outcome [3] | Potency [4] | outcome [6] | Potency [7] | outcome [8] | Potency [9]

COC[C@H](c1ccc(C(F)(F)F)cc1)N1CCN(C2(C)CCN(C(=O)c3c(C)ncnc3C)CC2)C[C@H]1C
inactive: outcome [1] | outcome [2] | outcome [3] | Potency [5] | outcome [6] | Potency [7] | outcome [8] | Potency [9]

CN(C)C(=O)Nc1ccccc1
inactive: outcome [1] | outcome [2] | outcome [3] | Potency [5] | outcome [6] | Potency [7] | outcome [8] | Potency [9]

CC(=O)O[C@H](CC(=O)[O-])C[N+](C)(C)C
inactive: outcome [1] | outcome [2] | outcome [3] | Potency [5] | outcome [6] | Potency [7] | outcome [8] | Potency [9]

O=[N+]([O-])c1ccc(Oc2ccc([N+](=O)[O-])cc2)cc1
inactive: outcome [1] | outcome [2] | outcome [3] | Potency [5] | outcome [6] | Potency [7] | outcome [8] | Potency [9]
